Assays:
Type in all cases: functional
[1] = target: Solute carrier family 2, facilitated glucose transporter member 1 (Homo sapiens) (UniProt P11166); assay: ST_JUDE_LEISH: Cytotoxicity at 2uM final concentration against transgenic Leishmania Mexicana promastigotes LmGLUT1 that are glucose transport deficient and complemented with the human glucose transporter GLUT1. Activity is measured by DNA content using SYBR green in vitro
[2] = target: Hexose transporter 1 (Plasmodium falciparum) (UniProt O97467); assay: ST_JUDE_LEISH: Cytotoxicity at 2uM final concentration against transgenic Leishmania Mexicana promastigotes LmPfHT that are glucose transport deficient and complemented with the Plasmodium falciparum hexose transporter. Activity is measured by DNA content using SYBR green in vitro
[3] = target: Glucose transporter (Leishmania mexicana) (UniProt O61059); assay: ST_JUDE_LEISH: Cytotoxicity at 2uM final concentration against transgenic Leishmania Mexicana promastigotes LmGT2 that are glucose transport deficient and complemented with the L. Mexicana glucose transporter 2. Activity is measured by DNA content using SYBR green in vitro

Chain of Solute carrier family 2, facilitated glucose transporter member 1 (Homo sapiens) (P11166 whole entry): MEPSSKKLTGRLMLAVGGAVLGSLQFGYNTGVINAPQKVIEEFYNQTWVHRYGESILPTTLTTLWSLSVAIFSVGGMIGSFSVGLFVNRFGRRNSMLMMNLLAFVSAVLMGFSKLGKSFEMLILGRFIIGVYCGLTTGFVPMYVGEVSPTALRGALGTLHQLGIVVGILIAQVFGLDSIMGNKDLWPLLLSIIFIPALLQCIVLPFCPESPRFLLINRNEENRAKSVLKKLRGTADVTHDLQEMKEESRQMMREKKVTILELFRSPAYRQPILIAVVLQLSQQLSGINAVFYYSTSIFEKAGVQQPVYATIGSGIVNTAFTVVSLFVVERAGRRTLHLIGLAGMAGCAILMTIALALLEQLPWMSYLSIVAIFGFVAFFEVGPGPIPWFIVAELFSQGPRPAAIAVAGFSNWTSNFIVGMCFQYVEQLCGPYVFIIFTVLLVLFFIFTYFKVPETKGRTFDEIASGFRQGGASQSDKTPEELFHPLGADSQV

Structure (SMILES)	inhibition [1] [%]	inhibition [2] [%]	inhibition [3] [%]
COc1cc2nc(NCCc3ccccc3)nc(NC(C)c3ccccc3)c2cc1OC (centres undefined)	7.18	6.76	3.19
COC(=O)c1cc(OC2CCOC2=O)cc2c1OC(C)(C)O2 (centres undefined)	10.9	12.7	8.43
Cc1c(N=O)cc(C(C)(C)C)c(O)c1C(=O)Nc1ccc([N+](=O)[O-])cc1Cl	2.33	5.18	-0.56
Cc1cccc2nc(-c3ccc(-c4ccc(CN5CCN(c6ccc(C#N)cn6)CC5)cc4)s3)[nH]c12	5.16	6.3	-0.38
CC(C)Sc1nc(-c2ccccc2)nc2c1COC(C)(C)C2	-2.07	-2.02	-4.12
CCCc1cc(NC2CCN(C)CC2)nc(Nc2ccc(C)cc2)n1	5.35	3.28	2.46
CC(C)COc1ccc(Cl)cc1Cc1ccc(-c2nc3cc(N4CCN(C)CC4)ccc3[nH]2)o1	4.56	1.63	2.01
CN(C)c1ccc(CN2CCC(NC(=O)c3ccc(-c4cccc(C(F)(F)F)c4)s3)CC2)cc1	1.92	-0.72	5.11
CN(C)CCNC(=O)c1ccc(-c2ccc3c(Nc4ccccc4)c(C(N)=O)cnc3c2)cc1	1.31	1.74	2.36
CN1CCN(CC(=O)Nc2cccc(-c3cccc(-c4nc5cc(C(F)(F)F)ccc5[nH]4)c3)c2)CC1	3.23	2.92	3.87
COc1cccc(-c2cnc(N)c(-c3nc4ccc(C(F)(F)F)cc4[nH]3)c2)c1	4.93	5.1	1.42
CC(C)CCn1c(Sc2ccc(C#N)c([N+](=O)[O-])c2)nnc1-c1ccc(N(C)C)cc1	0.76	0.92	0.35
O=C(/C=C/c1ccc(Cl)c(Cl)c1)NC1CCC(CN2CCC(c3cc4ccccc4[nH]3)CC2)CC1 (centres undefined)	0.13	2.67	1.06
CC(C)(CNCc1cccc(Oc2ccccc2)c1)c1nc(-c2ccnc(N)n2)c(-c2ccc(Cl)c(O)c2)[nH]1	-0.85	-0.2	-0.78
CN(C)CCNCc1cccc(-c2ccc3c(Nc4cc(O)c(Cl)cc4F)ccnc3c2)c1	3.57	5.09	3.04
CCOC(=O)c1ccc(NC(=O)N[C@H]2CCN(CCCCCNC(=O)/C=C/c3ccc(Cl)c(Cl)c3)C2)cc1	4.4	2.51	5.84
COc1cccc(C(=O)NC(c2ccc(Cl)cc2Cl)c2cc(Cl)c3cccnc3c2O)c1 (centres undefined)	0.8	-0.13	1.53
O=C(Nc1ccc(-c2cccc(-c3nc4cc(F)ccc4[nH]3)c2)cc1)Nc1ccsc1	5.02	6.71	0.78

Source: ChEMBL document CHEMBL3433997, “St. Jude Leishmania screening dataset” (2016)
